Only some compounds are listed: those with a hit (about 19% of all), similar ones and a draw of the others.
TDP1 cell CPT: growth inhibition of DT40 Tdp1-/-;hTDP1 cells with camptothecin (screen for TDP1 inhibitors); chicken DT40 Tdp1-/-;hTDP1 cells + 20 nM CPT, ATP luminescence, 48 h; Potency, µM (titrated, usually from 46.2 µM), usual class: inhibitors; actives 12% (n = 420,000); AID 686979; note: nearly all actives have a fitted effect of over 55% in size
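Chicken DT40 Tdp1-/- cells complemented with human TDP1, 400 cells/well, exposed to compounds plus 20 nM camptothecin for at least 48 h at 37 C; viability read as ATP content by CellTiter-Glo luminescence.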
IL-1B inflam inh: inflammasome signaling inhibition, IL-1 beta readout; THP-1 LPS/ATP IL-1B secretion, AlphaLISA, 16 h; hits give low values; activity change, % at 57.5 µM; actives 4.7% (n = 360,000); AID 743279; in the data active = activity change below about -50%; inconclusive = mostly about -30% to -49%
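Secreted IL-1B measured by AlphaLISA bead assay after 16 h compound exposure of THP-1 cells; compounds (final up to 57.5 uM) added 1 h before LPS (250 ng/mL) and ATP (1.25 mM) stimulation; lower signal means less secretion.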
HT1080 IDH1KD tx: kills HT-1080 cells with IDH1 knockdown; HT-1080 IDH1 knockdown viability, ATP luminescence, 48 h; Potency, µM (series often up to 46.1 µM), hits mostly cytotoxic; actives 2% (n = 360,000); AID 686971
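Using the IDH1-knockdown HT-1080 line run in the same batch and compound series as the NT line, viability after 48 h at 37 °C was determined by CellTiter-Glo luminescence and expressed as % activity.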
DT40 TDP1 no CPT: qHTS for Inhibitors of human tyrosyl-DNA phosphodiesterase 1 (TDP1): qHTS in cells in absence of CPT. DT40 Tdp1-/- hTDP1 cells, no CPT, ATP luminescence, 48 h. Potency, µM (doses to about 46.2 µM), hits mostly inhibitors. actives 15% (n = 420,000). AID 686978, 2013; note: nearly all actives have a fitted effect of over 55% in size
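No-CPT arm: Tdp1-/-;hTDP1 DT40 cells (400/well) plus compounds, incubated ≥48 hr at 37 °C. Readout CellTiter-Glo luminescence.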
HT1080-NT tox: kills 2HG-producing HT-1080-NT fibrosarcoma cells; actives 1.6% (n = 360,000); HT-1080-NT fibrosarcoma viability, CellTiter-Glo ATP luminescence, 48 h; Potency, µM (top dose mostly 46.1 µM), most hits filed as cytotoxic;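 note: NT is the 2HG producing partner of a matched IDH1 knockdown line; nearly all actives have a fitted effect of over 55% in size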
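A 48-hour cytotoxicity screen used HT-1080-NT cells plated 2 hours before compound delivery. ATP-based CellTiter-Glo luminescence measured viability, normalized to DMSO and no-cell controls.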
A number is an active result; – = inactive; ? = inconclusive; · = no result given; [ ] = remark or other dose. Unless noted, calls come from the whole dose curve; as a rule, active = well fitted curve in the direction sought with a large enough effect; inconclusive = small, poorly fitted or top-dose-only effect, or another doubt; inactive = no such curve, though single readings can be large; an effect the other way counts as inactive or inconclusive.

SMILES | TDP1 cell CPT | IL-1B inflam inh | HT1080 IDH1KD tx | DT40 TDP1 no CPT | HT1080-NT tox
CCc1ccc([C@@H]2CC=C(C(=O)O)[C@H](c3ccccc3)N2S(=O)(=O)c2ccc(C)cc2)cc1 | – | – | – | – | –
COc1ccc(/C=C/c2onc(C)c2S(=O)(=O)N2CCC(C(=O)N3CCC(C)CC3)CC2)cc1 | 16µM | ? | – | 16µM | –
CCC(CC)C(=O)NCc1nc2cccnc2n1Cc1ccc(F)cc1 | – | · | · | – | ·
O=C(Nc1ccc2c(c1)CCCN2C(=O)c1ccco1)c1cc([N+](=O)[O-])ccc1Cl | ? | -87 | ? | ? | –
Cc1ccc(S(=O)(=O)N2CCCN(c3nc(-c4cccs4)nc4ccccc34)CC2)cc1 | 13µM | · | · | ? | ·
Cc1ccc(-n2nnnc2CNC(=O)c2ccccc2S(C)(=O)=O)cc1C | – | · | · | – | ·
COc1cccc(C2=NN(C(=O)c3ccccc3)C(O)(C(F)(F)F)C2)c1 (configuration not stated) | 16µM | – | – | 21µM | –
Nn1c(SCC(=O)N2CCCc3ccccc32)nnc1-c1ccc(Cl)cc1 | ? | – | – | – | –
Cc1ccc(Nc2c([N+](=O)[O-])c(=O)oc3ccccc23)cc1C | ? | – | ? | ? | ?
O=C(Nc1cc(Oc2ccc(Cl)cc2)cc([N+](=O)[O-])c1)c1ccco1 | ? | – | ? | 16.4µM | ?
CCCCSCCCNC(=O)c1cc(-c2cccnc2)nc2ccc(S(=O)(=O)N3CCC(C)CC3)cc12 | – | · | · | – | ·
CCc1cccc(NC(=O)C2CCN(S(=O)(=O)c3cccc(-c4noc(C)n4)c3)CC2)c1 | ? | · | · | 21µM | ·
Cc1cc(C(=O)Nc2cccc(C)c2C)c2c(C)nn(-c3cccc(F)c3)c2n1 | – | · | · | – | ·
O=C(Nc1cccc(F)c1)/C(=C\c1ccco1)NC(=O)c1ccco1 | – | – | – | – | –
O=C(O)CC1(CC(=O)Nc2cc(C(F)(F)F)cc(C(F)(F)F)c2)CCCCC1 | – | · | ? | – | ?
CCOC(=O)c1cnc2sc3c(n2c1=O)CCCC3 | 25.9µM | – | – | 14.6µM | –
CC(C)c1ccc(NC(=S)NC2CCN(Cc3ccccc3)CC2)cc1 | ? | -89 | ? | 23µM | ?
CCOc1ccccc1/C=C/c1cc(C(=O)O)c2ccccc2n1 | – | – | – | ? | –
CC1(C(=O)O)CCCN1C(=O)c1cc2ccccc2s1 (configuration not stated) | – | – | – | – | –
CC1(C)C(=O)Nc2ccccc2N1C(=O)COC(=O)c1cccnc1 | – | – | – | – | –[9.24 µM]
C=C(CC)C(=O)c1ccc(OCC(=O)O)c(Cl)c1Cl | 17µM | -94 | 23µM | 18µM | 18µM
Cc1nnsc1C(=O)N/N=C/c1ccc2ccccc2c1O | 1µM | – | 3.7µM | 0.82µM | 4.1µM
O=C1/C(=C/c2cccnc2)Oc2cc(OS(=O)(=O)c3ccc(F)cc3)ccc21 | 10.3µM | – | – | ? | –
Cc1ccc(Cn2c(CNS(=O)(=O)c3c(C)cc(C)cc3C)nc3cccnc32)cc1 | 16µM | · | · | ? | ·
O=C(CCn1cccn1)Nc1ccc(-c2ccno2)cc1 | – | – | – | – | –
SMILES | TDP1 cell CPT | IL-1B inflam inh | HT1080 IDH1KD tx | DT40 TDP1 no CPT | HT1080-NT tox
Cc1cc(C(=O)N2CCCC(C)(C(=O)NS(=O)(=O)C3CC3)C2)nn1C(C)(C)C (configuration not stated) | ? | – | – | 2.9µM | –
COc1ccc(NC(=O)NC2(C(=O)N3CCOCC3)CCCCC2)cc1 | – | – | – | – | –
O=C(NCc1ccco1)/C(=C\c1ccco1)NC(=O)c1ccco1 | – | – | – | – | –
COc1ccc(S(=O)(=O)Cc2ccc(C(=O)N3CCN(c4cccc(C)c4)C(C)C3)o2)cc1 (configuration not stated) | 5.17µM | – | 11.6µM | 5.17µM | 2.59µM
CCN(C(=O)COC(=O)c1ccc([N+](=O)[O-])o1)c1cccc2ccccc12 | – | – | – | – | –
CCN(CC)CCCNC(=O)c1ccc2c(=O)n(CCc3ccccc3)c(=O)[nH]c2c1 | – | · | · | ? | ·
Cc1ccccc1OCCCC(=O)Nc1nncs1 | – | – | – | – | –
COc1ccc(C(O)c2nc(-c3cc(F)cc(F)c3)cs2)cc1 (configuration not stated) | 16.4µM | – | ? | 16.4µM | ?
O=c1c2ccccc2nc(SCc2cc([N+](=O)[O-])cc3c2OCOC3)n1-c1ccccc1 | – | – | – | – | –
CCOc1ccc(NC(=O)CN(c2ccc(CC)cc2)S(=O)(=O)c2c(C)noc2C)cc1 | 12µM | · | · | 13µM | ·
COc1ccccc1-c1noc(CCC(=O)N2CCN(c3cc(C)ccc3C)CC2)n1 | ? | – | – | 14.6µM | –
CN(CCC#N)C(=O)CC(Cc1ccccc1)C1CCOC(C)(C)C1 (configuration not stated) | – | – | – | – | –
COc1cc(-c2noc(C)c2-c2ccc3[nH]ccc3c2)cc(OC)c1OC | 1.5µM | – | 0.037µM | 1.8µM | 1µM
COc1ccc(C2=NS(=O)(=O)N(C)C(C(=O)NC3CCCC3)=C2)cc1 | – | – | – | ? | –
CC(C)C(=O)Nc1sc2c(c1-c1nc3ccccc3[nH]1)CCCC2 | ? | – | – | ? | –
COc1ccc(CCN(C)c2ccc(S(=O)(=O)N3CCCC3)cc2[N+](=O)[O-])cc1OC | 16µM | – | – | 12µM | –
O=C1C(NS(=O)(=O)c2cccs2)=C(N2CCOCC2)C(=O)c2ccccc21 | ? | – | ? | ? | ?
Cc1ccc(NC(=O)CSCC(=O)NCc2cccc(C(F)(F)F)c2)cc1 | ? | – | – | – | –
CC(=O)c1c(C)[nH]c(C(=O)OCC(=O)NCCCc2ccccc2)c1C | ? | – | – | ? | –
CC(=O)Nc1nonc1NC(=O)c1ccc(C(C)(C)C)cc1 | ? | – | – | ? | –
O=C(NCC1(c2ccccc2)CCCC1)c1cccc(Br)c1 | 15µM | – | – | 13µM | –

From PubChem
